Source: the supplement of paper PMC8728848
This is one part of a sample in which the strongest signals are shown more often than they occur.

Key:
Assay in all cases: glycan array binding signal (z-score within array); higher = stronger binding
Conditions in all cases: glycan notation: IUPAC condensed, linker removed
[1] = biological target: GlcNAc(b1-4)Gal(b1-4)GlcNAc
In short: (§1)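 The Consortium for Functional Glycomics database supplied 3228 glycan arrays, of which those lacking an available protein sequence were dropped. The binding signal, a within-array Z-score, was averaged across arrays of the same protein sequence and across linkers. Negative scores can be read as non-binding.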

[2] = biological target: Neu5Ac(a2-3)Gal(b1-3)GlcNAc(b1-2)Man(a1-3)[GlcNAc(b1-4)][Neu5Ac(a2-3)Gal(b1-3)GlcNAc(b1-2)Man(a1-6)]Man(b1-4)GlcNAc(b1-4)GlcNAc
In short: as §1

[3] = biological target: Neu5Ac(a2-3)Gal(b1-3)GlcNAc(b1-3)GalNAc
In short: as §1

[4] = biological target: Neu5Ac(a2-3)Gal(b1-3)GlcNAc(b1-6)GalNAc
In short: as §1

[5] = biological target: Neu5Ac(a2-3)Gal(b1-3)[Neu5Ac(a2-6)]GalNAc
In short: as §1

[6] = biological target: Neu5Ac(a2-3)Gal(b1-4)GlcNAc
In short: as §1

[7] = biological target: Neu5Ac(a2-3)Gal(b1-4)GlcNAc(b1-3)Gal(b1-3)GlcNAc
In short: as §1

[8] = biological target: Neu5Ac(a2-3)Gal(b1-4)GlcNAc(b1-3)Gal(b1-4)[Fuc(a1-3)]GlcNAc
In short: as §1

[9] = biological target: Neu5Ac(a2-3)Gal(b1-4)[Fuc(a1-3)]GlcNAc(b1-3)GalNAc
In short: as §1

[10] = biological target: Neu5Ac(a2-6)Gal(b1-4)GlcNAc(b1-2)Man(a1-3)Man(b1-4)GlcNAc(b1-4)GlcNAc
In short: as §1

[11] = biological target: Neu5Ac(a2-6)Gal(b1-4)GlcNAc(b1-2)Man(a1-3)[Man(a1-6)]Man(b1-4)GlcNAc(b1-4)GlcNAc
In short: as §1

[12] = biological target: Neu5Ac(a2-6)Gal(b1-4)GlcNAc(b1-2)Man(a1-6)Man(b1-4)GlcNAc(b1-4)GlcNAc
In short: as §1

[13] = biological target: Neu5Ac(a2-6)Gal(b1-4)GlcNAc(b1-3)Gal(b1-4)GlcNAc(b1-3)Gal(b1-4)GlcNAc
In short: as §1

[14] = biological target: Neu5Ac(a2-8)Neu5Ac(a2-3)[GalNAc(b1-4)]Gal(b1-4)Glc
In short: as §1

[15] = biological target: Neu5Ac(a2-8)Neu5Ac(a2-8)Neu5Ac(a2-3)Gal(b1-4)Glc
In short: as §1

[16] = biological target: Fuc(a1-2)Gal(b1-3)GlcNAc(b1-2)Man(a1-3)[Fuc(a1-2)Gal(b1-3)GlcNAc(b1-2)Man(a1-6)]Man(b1-4)GlcNAc(b1-4)[Fuc(a1-6)]GlcNAc
In short: as §1

[17] = biological target: Fuc(a1-2)Gal(b1-3)GlcNAc(b1-3)GalNAc
In short: as §1

[18] = biological target: Fuc(a1-2)Gal(b1-3)[Fuc(a1-4)]GlcNAc(b1-3)[Gal(b1-4)GlcNAc(b1-6)]Gal(b1-4)Glc
In short: as §1

[19] = biological target: Fuc(a1-2)Gal(b1-4)GlcNAc(b1-3)Gal(b1-4)GlcNAc
In short: as §1

[20] = biological target: Fuc(a1-2)Gal(b1-4)GlcNAc(b1-3)Gal(b1-4)GlcNAc(b1-3)Gal(b1-4)GlcNAc
In short: as §1

[21] = biological target: Fuc(a1-2)Gal(b1-4)[Fuc(a1-3)]GlcNAc(b1-3)Gal(b1-4)[Fuc(a1-3)]GlcNAc(b1-3)Gal(b1-4)[Fuc(a1-3)]GlcNAc
In short: as §1

[22] = biological target: Fuc(a1-2)[Gal(a1-3)]Gal(b1-4)GlcNAc(b1-2)Man(a1-3)[Fuc(a1-2)[Gal(a1-3)]Gal(b1-4)GlcNAc(b1-2)Man(a1-6)]Man(b1-4)GlcNAc(b1-4)[Fuc(a1-6)]GlcNAc
In short: as §1

[23] = biological target: Fuc(a1-2)[Gal(a1-3)]Gal(b1-4)[Fuc(a1-3)]GlcNAc(b1-3)GalNAc
In short: as §1

[24] = biological target: Fuc(a1-2)[GalNAc(a1-3)]Gal(b1-4)GlcNAc(b1-3)Gal(b1-4)GlcNAc
In short: as §1

[25] = biological target: Fuc(a1-2)[GalNAc(a1-3)]Gal(b1-4)GlcNAc(b1-3)Gal(b1-4)GlcNAc(b1-3)Gal(b1-4)GlcNAc
In short: as §1

Fuc(a1-3)GlcNAc = biological target: Fuc(a1-3)GlcNAc
In short: as §1

Gal(b1-2)Gal = biological target: Gal(b1-2)Gal
In short: as §1

[26] = biological target: Gal(b1-3)GalNAc(a1-3)[Fuc(a1-2)]Gal(b1-4)Glc
In short: as §1

[27] = biological target: Gal(b1-3)GlcNAc(b1-2)Man(a1-3)[Gal(b1-3)GlcNAc(b1-2)Man(a1-6)]Man(b1-4)GlcNAc(b1-4)GlcNAc
In short: as §1

[28] = biological target: Gal(b1-3)[Fuc(a1-4)]GlcNAc(b1-2)Man(a1-3)[Gal(b1-3)[Fuc(a1-4)]GlcNAc(b1-2)Man(a1-6)]Man(b1-4)GlcNAc(b1-4)GlcNAc
In short: as §1

[29] = biological target: Gal(b1-3)[Fuc(a1-4)]GlcNAc(b1-2)Man(a1-3)[Gal(b1-3)[Fuc(a1-4)]GlcNAc(b1-2)Man(a1-6)]Man(b1-4)GlcNAc(b1-4)[Fuc(a1-6)]GlcNAc
In short: as §1

[30] = biological target: Gal(b1-4)GlcNAc(b1-3)Gal(b1-4)GlcNAc(b1-3)Gal(b1-4)GlcNAc
In short: as §1

[31] = biological target: Gal(b1-4)GlcNAc(b1-6)Gal(b1-4)GlcNAc
In short: as §1

Gal4S(b1-4)GlcNAc = biological target: Gal4S(b1-4)GlcNAc
In short: as §1

Gal6S(b1-4)Glc = biological target: Gal6S(b1-4)Glc
In short: as §1

Gal6S(b1-4)GlcNAc = biological target: Gal6S(b1-4)GlcNAc
In short: as §1

[32] = biological target: GlcNAc(b1-2)Man(a1-3)[GlcNAc(b1-4)][GlcNAc(b1-2)Man(a1-6)]Man(b1-4)GlcNAc(b1-4)GlcNAc
In short: as §1

[33] = biological target: Neu5Ac(a2-6)Gal(b1-4)GlcNAc(b1-2)Man(a1-3)[Gal(b1-4)GlcNAc(b1-2)Man(a1-6)]Man(b1-4)GlcNAc(b1-4)GlcNAc
In short: as §1

[34] = biological target: Neu5Ac(a2-6)Gal(b1-4)GlcNAc(b1-2)Man(a1-6)[Man(a1-3)]Man(b1-4)GlcNAc(b1-4)GlcNAc
In short: as §1

[35] = biological target: Neu5Ac(a2-6)Gal(b1-4)GlcNAc(b1-3)Gal(b1-3)GlcNAc
In short: as §1

[36] = biological target: Neu5Gc(a2-3)Gal(b1-4)GlcNAc
In short: as §1

B1: Intelectin-1a (Mus musculus) (protein)
chain: AEWSHPQFEKAEENLDTNRWGNSFFSSLPRSCKEIKQEHTKAQDGLYFLRTKNGVIYQTFCDMTTAGGGWTLVASVHENNMRGKCTVGDRWSSQQGNRADYPEGDGNWANYNTFGSAEAATSDDYKNPGYFDIQAENLGIWHVPNKSPLHNWRKSSLLRYRTFTGFLQHLGHNLFGLYKKYPVKYGEGKCWTDNGPALPVVYDFGDARKTASYYSPSGQREFTAGYVQFRVFNNERAASALCAGVRVTGCNTEHHCIGGGGFFPEGNPVQCGDFASFDWDGYGTHNGYSSSRKITEAAVLLFYR
glycan array binding signal (z-score) [1]: -0.454 | glycan array binding signal (z-score) [2]: -0.723 | glycan array binding signal (z-score) [3]: -0.237 | glycan array binding signal (z-score) [4]: 0.808 | glycan array binding signal (z-score) [5]: -0.222 | glycan array binding signal (z-score) [6]: -1.12 | glycan array binding signal (z-score) [7]: -0.402 | glycan array binding signal (z-score) [8]: -0.8 | glycan array binding signal (z-score) [9]: 6.37 | glycan array binding signal (z-score) [10]: 0.578 | glycan array binding signal (z-score) [11]: 3.98 | glycan array binding signal (z-score) [12]: -0.293 | glycan array binding signal (z-score) [13]: 0.765 | glycan array binding signal (z-score) [14]: -0.791 | glycan array binding signal (z-score) [15]: -0.483

B2: Gal 7 (Canis lupus) (protein)
chain: MAGSSNVPHKTSLPEGIRVGTVMRIRGVVPNKAGRFYVNLLCGEAPGSEAALHFNPRLDESTVVFNTLEQGAWGREERGTGIPFQRGQPFDVLLIATDEGFKAVVGDSEYHHFRYRIPPARVRLLEVGGDLQLESVSVF
glycan array binding signal (z-score) [16]: -0.169 | glycan array binding signal (z-score) [17]: -0.187 | glycan array binding signal (z-score) [18]: -0.135 | glycan array binding signal (z-score) [19]: 9.85 | glycan array binding signal (z-score) [20]: 8.28 | glycan array binding signal (z-score) [21]: 5.78 | glycan array binding signal (z-score) [22]: 1.25 | glycan array binding signal (z-score) [23]: -0.16 | glycan array binding signal (z-score) [24]: 3.55 | glycan array binding signal (z-score) [25]: 2.59 | glycan array binding signal (z-score) (Fuc(a1-3)GlcNAc): -0.217 | glycan array binding signal (z-score) (Gal(b1-2)Gal): -0.214 | glycan array binding signal (z-score) [26]: 0.252 | glycan array binding signal (z-score) [27]: -0.08 | glycan array binding signal (z-score) [28]: -0.166 | glycan array binding signal (z-score) [29]: -0.199 | glycan array binding signal (z-score) [30]: 3.2 | glycan array binding signal (z-score) [31]: -0.206 | glycan array binding signal (z-score) (Gal4S(b1-4)GlcNAc): -0.2 | glycan array binding signal (z-score) (Gal6S(b1-4)Glc): -0.204 | glycan array binding signal (z-score) (Gal6S(b1-4)GlcNAc): -0.195 | glycan array binding signal (z-score) [32]: -0.186 | glycan array binding signal (z-score) [3]: -0.22 | glycan array binding signal (z-score) [33]: -0.212 | glycan array binding signal (z-score) [34]: -0.212 | glycan array binding signal (z-score) [35]: 3.85 | glycan array binding signal (z-score) [13]: 3.5 | glycan array binding signal (z-score) [36]: -0.217
